POLI inh: DNA polymerase iota (human) inhibition. Q9UNA4. Pol iota fluorescent replication assay, 10 min. Potency, µM (doses to about 115 µM), usual class: inhibitors. hit rate 1% among 390,000. AID 588590
Target sequence (Q9UNA4 whole entry, looked up): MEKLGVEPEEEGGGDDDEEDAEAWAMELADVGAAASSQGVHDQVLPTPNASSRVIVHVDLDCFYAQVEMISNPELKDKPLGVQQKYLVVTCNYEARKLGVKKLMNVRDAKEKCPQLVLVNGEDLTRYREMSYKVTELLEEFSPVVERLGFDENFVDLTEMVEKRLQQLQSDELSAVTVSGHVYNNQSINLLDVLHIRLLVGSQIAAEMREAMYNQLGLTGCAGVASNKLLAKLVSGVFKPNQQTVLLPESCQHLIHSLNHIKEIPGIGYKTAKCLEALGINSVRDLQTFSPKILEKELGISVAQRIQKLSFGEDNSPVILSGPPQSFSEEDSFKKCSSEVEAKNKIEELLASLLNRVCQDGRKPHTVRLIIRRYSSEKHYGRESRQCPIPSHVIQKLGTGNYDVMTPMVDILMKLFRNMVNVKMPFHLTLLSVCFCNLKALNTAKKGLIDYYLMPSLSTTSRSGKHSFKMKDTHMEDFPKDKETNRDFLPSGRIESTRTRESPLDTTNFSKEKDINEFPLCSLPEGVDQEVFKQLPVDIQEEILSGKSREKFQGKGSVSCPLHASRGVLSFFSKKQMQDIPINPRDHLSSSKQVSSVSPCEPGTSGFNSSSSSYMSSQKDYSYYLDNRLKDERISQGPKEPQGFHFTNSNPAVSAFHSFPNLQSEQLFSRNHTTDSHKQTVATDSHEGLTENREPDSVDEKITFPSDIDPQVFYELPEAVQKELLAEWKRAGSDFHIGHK
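Pol iota at 10 nM preincubated 15 min with compounds at room temperature; reaction started with fluorescent substrate, 50 nM final. Fluorescence read kinetically at 0 and 10 min; buffer-only wells as negative control.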
POLH inh: DNA polymerase eta (human) inhibition; Potency, µM (doses to about 114 µM), usual class: inhibitors; hit rate 1.2% among 390,000; Q9Y253; recombinant Pol eta, fluorescent DNA replication assay; AID 588591
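Pol eta at 10 nM preincubated with compounds 15 min at room temperature; reaction started with fluorescent substrate (50 nM final) and read kinetically at 0 and 10 min.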
POLK inh: blocks human DNA polymerase kappa activity; purified Pol kappa, fluorescent DNA synthesis assay, 10 min; Potency, µM (doses to about 107 µM), usual class: inhibitors; hit rate 0.53% among 400,000
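10 nM Pol kappa preincubated 15 min at room temperature with compounds, then reaction started with substrate at 50 nM final. Fluorescence read kinetically at 0 and 10 min; buffer-only wells served as negative control.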
POLB inh: inhibitors of human DNA polymerase beta; hit rate 1.3% among 340,000; P06746; Potency, µM (top dose mostly 114 µM), actives largely listed as inhibitors; Pol beta primer extension/strand displacement, fluorescence kinetic; AID 485314
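Kinetic readout of DNA synthesis with strand displacement by Pol beta. Compound and 10 nM enzyme sit 15 min at room temperature; 50 nM substrate starts the reaction, read immediately and at 10 min.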
WRN helicase inh: WRN helicase (human) inhibition. Q14191. WRN helicase unwinding, fluorescent forked duplex, kinetic. Potency, µM (top dose mostly 114 µM), most hits filed as inhibitors. hit rate 0.46% among 360,000; also: nearly all actives have a fitted effect of over 55% in size
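Primary qHTS, 1536-well format. 20 nM WRN + compound, 15 min RT; start with 100 nM forked fluorophore/quencher duplex, 2 mM ATP (final); kinetic read ex 525/em 598 nm.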
Each line names hits and unclear results; the compound was inactive in the other large screens; ! = a repeat was not active. Rows were chosen to be rich in hits. Some 2.3% of all compounds tested hit in one or more screens of this group. Calls follow the shape of the dose curve; as a rule, active = well fitted curve in the direction sought with a large enough effect; inconclusive = small, poorly fitted or top-dose-only effect, or another doubt; inactive = no such curve, though single readings can be large; an effect the other way counts as inactive or inconclusive.

COc1cc(C=O)ccc1OCc1cn(CC(=O)c2ccc(O)cc2)nn1	none (no result: POLB inh)
COc1ccccc1/C=C/C=C1N=C(/C=C/c2ccc(Cl)cc2)OC/1=O	POLB inh inconclusive
O=C(COC(=O)c1cc(S(=O)(=O)N2CCOCC2)ccc1Cl)NCc1ccco1	none (no result: POLB inh)
C#Cc1ccc([C@H]2C=C(C(=O)OCC=C)O[C@@H](OCc3ccc(CO)cc3)C2)cc1	POLI inh inconclusive, POLH inh 28µM, POLK inh inconclusive (no result: POLB inh)
CCOC(=O)N1CCN(/[N+]([O-])=N/Oc2ccc([N+](=O)[O-])cc2[N+](=O)[O-])C(C)C1 (centres undefined)	none (no result: POLH inh, POLB inh, WRN helicase inh)
O=C1OC2(c3ccccc31)c1cc(I)c(O)c(I)c1Oc1c2cc(I)c(O)c1I	POLK inh 27µM (no result: POLI inh, POLH inh, POLB inh, WRN helicase inh)
CCc1ccc(NC(=O)CSc2nnc(-c3ccccc3)n2C)cc1	none (no result: POLH inh, POLB inh, WRN helicase inh)
O=C(O)c1ccccc1NS(=O)(=O)c1cccc(C(F)(F)F)c1	none
CC1O[C@@H](OC2C(COC3OC(CO)C(O)[C@H](O)C3O)OC(OC3CC[C@]4(C)C(CC[C@@]5(C)[C@@H]4CC=C4[C@@H]6CC(C)(C)CC[C@]6(CO)C(O)C[C@]45C)C3(C)C)C(O)C2O)C(O)C(O)C1O (some centres undefined)	none (no result: POLB inh)
Cc1ccc(S(=O)(=O)c2cc(Nc3ccccc3)ccc2O)cc1	POLI inh 50µM, POLK inh 40µM (no result: POLB inh)
C=CCCCCCCCCCBr	none (no result: POLI inh, POLH inh, POLB inh, WRN helicase inh)
COc1ccc(NC(=O)c2ccc3c(SCC(=O)O)c4c(nc3c2)CCCC4)c(OC)c1	POLI inh 79µM, POLK inh inconclusive, POLB inh 40µM!
O=C(CCNS(=O)(=O)c1ccc(Br)cc1)NC1CCCCC1	none
Cc1cccc(NC(=O)Cn2nnc(-c3nc(-c4ccncc4)no3)c2N)c1	POLB inh 56µM (no result: POLH inh, WRN helicase inh)
CCOC(=O)c1ccc(NC(=O)CC2Nc3cccc4cccc(c34)NC2=O)cc1 (centres undefined)	POLI inh 3.5µM, POLK inh 14µM (no result: WRN helicase inh)
Cc1ccc(NC(=O)COC(=O)c2ccc(S(=O)(=O)NCc3ccco3)cc2)cc1	none (no result: POLB inh)
CN(C)c1c(Cl)cc(/C=C2\C=Cc3ccccc32)cc1Cl	none (no result: POLH inh, POLB inh, WRN helicase inh)
O=C(c1cccc(N2C(=O)C3CC=CCC3C2=O)c1)N1CCN(c2ccccc2)CC1 (centres undefined)	POLB inh 44.7µM
C/C(=N/NC(=O)C(O)(c1ccccc1)c1ccccc1)c1ccc([N+](=O)[O-])o1	POLI inh inconclusive, POLH inh 79µM, POLB inh 13µM
CCCCN1CC[C@H]2C=CC[C@@H](C(=O)NC3CCCCC3)[C@H]2C1=O	none (no result: POLH inh, POLB inh, WRN helicase inh)
Cn1c(N=Nc2ccc(N3CCOCC3)cc2)[n+](C)c2ccccc21	WRN helicase inh 44.7µM
Cc1cc(N)c2cc(NC(=O)Nc3ccc4nc(C)cc(N)c4c3)ccc2n1	POLK inh 6.31µM (no result: POLI inh, POLH inh, POLB inh, WRN helicase inh)
NS(=O)(=O)c1ccc(-c2ccc(C=C3C(=O)c4ccccc4C3=O)o2)cc1	POLI inh inconclusive
O=C(Nc1ccc2oc(-c3ccccc3F)nc2c1)c1ncn[nH]1	POLB inh inconclusive
O=C(CN1CCOCC1)Nc1ccccc1C(=O)O	POLI inh 79µM
CC(C)c1nc2ccc(C(=O)NCCCN3CCN(c4cccc(Cl)c4)CC3)cc2o1	none (no result: WRN helicase inh)
O=C1NC(=S)S/C1=C\c1cc2ccccc2nc1N1CCCCC1	POLH inh 39.8µM, POLB inh inconclusive
COc1ccc(OC)c(Nc2cc3ccccc3c(=O)[nH]2)c1	POLI inh 31.6µM, POLH inh inconclusive (no result: POLB inh)
O=S1(=O)CCO[C@H]2CCCC[C@@H]2N1Cc1ccc(Cl)cc1	none (no result: POLH inh, POLB inh, WRN helicase inh)
CSc1ccc(/C=N/NC(=O)c2ccccc2Cl)cc1	none
O=C(CSc1nccn1Cc1ccccc1)NCc1ccco1	POLI inh inconclusive, POLB inh 28.2µM (no result: WRN helicase inh)
CN(C)Cc1cc(O)c(CN(C)C)cc1O	POLI inh 7.1µM, POLH inh 79µM, POLK inh 16µM, POLB inh 10µM
O=C(Nc1ccccc1F)c1coc(=O)c(Br)c1	POLI inh 28.2µM, POLH inh 79.4µM, POLK inh 31.6µM, POLB inh 12.6µM, WRN helicase inh inconclusive
NC1=C(c2ccc([N+](=O)[O-])cc2)C(=O)CO1	none
O=C([O-])[C@@H]1[O][Sb+]([O][Sb+]2[O][C@H]([C@H](O)CO)[C@H](O)[C@H](C(=O)[O-])[O]2)[O][C@H]([C@H](O)CO)[C@@H]1O	none (no result: POLI inh, POLH inh, POLB inh, WRN helicase inh)
O=C(N/N=C/c1ccccc1C(=O)O)c1ccc(COc2cccc3cccnc23)cc1	POLI inh inconclusive, POLH inh 40µM, POLK inh inconclusive, POLB inh inconclusive
CN(C)c1ccc(/C=C/c2ccc3cc(F)ccc3n2)cc1	none (no result: POLH inh, POLB inh, WRN helicase inh)
CN(C)c1ccc(CNC(=O)CN2C(=O)CCn3nc(-c4cn(C)c5ccccc45)cc32)cc1	POLB inh inconclusive (no result: WRN helicase inh)
COc1ccc(NC(=O)Cn2nnc(-c3nc(-c4ccncc4)no3)c2N)cc1OC	POLB inh 79µM (no result: POLH inh, WRN helicase inh)
O=C(Nc1ccc2nn(-c3ccccc3)nc2c1)c1ccc2c(c1)OCO2	POLH inh inconclusive, POLB inh 40µM
CC1(C)C(=O)Nc2ccccc2N1C(=O)CSc1ncccn1	POLI inh 44.7µM, POLH inh inconclusive, POLK inh inconclusive, POLB inh inconclusive
CCc1cc[n+](CC(=O)c2ccc(F)cc2)cc1C(=O)O	none (no result: POLH inh, POLB inh, WRN helicase inh)
COc1ccc(NC(=O)CCCN2C(=O)/C(=C\c3ccco3)SC2=S)cc1	POLI inh inconclusive, POLH inh inconclusive
COC(=O)c1c(C)c2c(c(C)c1O)OC(=O)c1c(C)c(Cl)c(O)c(Cl)c1O2	none (no result: POLI inh, POLH inh, POLB inh, WRN helicase inh)
Cc1cc(C)nc(Sc2ccc([N+](=O)[O-])cc2[N+](=O)[O-])n1	POLH inh inconclusive
O=[N+]([O-])c1ccc(Sc2ccncn2)c([N+](=O)[O-])c1	POLH inh 50.1µM, WRN helicase inh inconclusive (no result: POLI inh, POLK inh, POLB inh)
O=C(C[n+]1cccc(Br)c1)c1ccc2c(c1)CCCC2	none (no result: POLH inh, POLB inh, WRN helicase inh)
O=C1OC2(c3ccc(O)cc3Oc3cc(O)ccc32)c2ccccc21	POLK inh 30µM (no result: POLI inh, POLH inh, POLB inh, WRN helicase inh)
O=C1c2ccccc2NC(c2cccc(F)c2)N1Cc1ccccc1 (centres undefined)	none
O=C(O)CSc1c2c(nc3cc(C(=O)Nc4ccc(F)c(Cl)c4)ccc13)CCCC2	POLI inh inconclusive, POLH inh 50µM
Cc1ccc(C)n1-c1ccc(C(=O)Nc2ccccc2)cc1	POLI inh inconclusive
COc1ccccc1/C=C/C1=NC(=C\C=C/c2ccccc2)/C(=O)O1	POLI inh inconclusive, POLH inh inconclusive, POLB inh 20µM
Cc1ccc(/C=C2\SC(=S)N(NS(=O)(=O)c3ccc(C)cc3)C2=O)cc1	POLH inh inconclusive, POLB inh 79µM
CCc1ccc(NC(=O)CS(=O)CC(=O)Nc2ccc(N3CCOCC3)cc2)cc1 (centres undefined)	POLI inh inconclusive, POLH inh inconclusive, POLB inh 22.4µM

Screening results from PubChem BioAssay.
